Test results reported in PubChem BioAssay (NCATS).
“And” between values parts separate entries of the source, which are not always exact repeats. Equal entries are not always repeated. Results filed as inconclusive are left out. The source made the active and inactive calls. Unless noted, calls come from the whole dose curve.

Columns and labels:
[1] = biological target: Estrogen receptor (Homo sapiens) (UniProt P03372); assay: qHTS assay for small molecule antagonists of estrogen receptor alpha signaling (AID 588513; active = well fitted curve in the direction sought with a large enough effect in the signal ratio, with a control signal flat, not every such curve was filed as active; the % refers to the signal ratio; note: % is set by controls: 0 for no effect and ±100 for the full control effect); details: ER-alpha-UAS-bla HEK293, beta-lactamase ratio, antagonist mode; series mostly up to 76.9 µM
Outline: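 ER-alpha-UAS-bla GripTite HEK 293 cells in medium with 2% charcoal/dextran-treated FBS were preincubated 4 h at 37 C, dosed with compound (1:2 titration), stimulated with 0.5nM 17-beta-estradiol for 18 h, then read by CCF4 beta-lactamase fluorescence.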

[2] = biological target: Estrogen receptor (Homo sapiens) (UniProt P03372); assay: qHTS assay for small molecule agonists of estrogen receptor alpha signaling (AID 588514); details: ER-alpha-UAS-bla HEK293, beta-lactamase ratio, 18 h, percent of full estradiol response, vehicle zero; series mostly up to 76.8 µM;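 note: 0% = vehicle only and 100% = reference agonist; nearly all actives have a fitted effect of over 70% in size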
Outline: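 Reporter-gene assay. […] controls beta-lactamase in HEK 293 GripTite cells; after 18 hrs with compound, CCF4 substrate is added for 2 hrs and fluorescence is read.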

[3] = biological target: Androgen receptor (Homo sapiens) (UniProt P10275); assay: qHTS assay for small molecule agonists of androgen receptor signaling (AID 588515; active = well fitted curve in the direction sought with a large enough effect in the signal ratio, with a control signal flat; the % refers to the signal ratio; note: % is set by controls: 0 for no effect and ±100 for the full control effect); details: AR-UAS-bla HEK293, beta-lactamase ratio, agonist 16 h; stronger effect = higher value
Outline: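 EC50 and efficacy came from Hill fits of titrations (up to 92 uM) normalized to 30 nM R1881 as 100% and DMSO as 0%. Compound exposure was 16 h at 37 C on AR-UAS-bla HEK293 cells, with a 405/460/530 nm CCF4 fluorescence read.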

[4] = biological target: Androgen receptor (Homo sapiens) (UniProt P10275); assay: qHTS assay for small molecule antagonists of androgen receptor signaling (AID 588516; active = well fitted curve in the direction sought with a large enough effect in the signal ratio, with a control signal flat, not every such curve was filed as active; the % refers to the signal ratio; note: % is set by controls: 0 for no effect and ±100 for the full control effect); details: AR-UAS-bla HEK293, beta-lactamase ratio, antagonist mode, 16 h; series mostly up to 76.8 µM
Outline: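 AR-UAS-bla-GripTite HEK 293 cells (2000/well, 5 h at 37 C) received compound titrations, then R1881 at 10 nM final; after 16 h at 37 C, CCF4 dye 2 h RT, beta-lactamase fluorescence read; IC50 from Hill fits.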

[5] = qHTS assay for small molecule antagonists of peroxisome proliferator-activated receptor delta signaling (AID 588535; active = well fitted inhibition curve with a large enough effect in the signal ratio, with a control signal flat, not every such curve was filed as active; the % refers to the signal ratio;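 for max response: cells co-treated with a PPAR-delta agonist as stimulator during compound exposure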); details: HEK293T PPARd-UAS-bla, beta-lactamase FRET ratio, 18 h; 460 nm channel
Outline: (§1)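 GeneBLAzer PPAR-delta-UAS-bla HEK293T cells in medium with 2% charcoal/dextran FBS were preincubated 5 hrs at 37 C, then given compounds, incubated 18 hrs at 37 C, and read by CCF4 beta-lactamase fluorescence; IC50 from Hill fits.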

[6] = biological target: Peroxisome proliferator-activated receptor delta (Homo sapiens) (UniProt Q03181); assay: as above; details: HEK293T PPARd-UAS-bla, beta-lactamase FRET ratio, 18 h; series mostly up to 76.7 µM
Outline: as §1

[7] = biological target: Bile acid receptor (Homo sapiens) (UniProt Q96RI1); assay: qHTS assay for small molecule antagonists of farnesoid X receptor signaling (AID 588526); details: HEK293T FXR-UAS-bla, beta-lactamase ratio, antagonist mode; series mostly up to 76.7 µM; note: % is set by controls: 0 for no effect and ±100 for the full control effect
Outline: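 Concentration-response titrations were fitted to the Hill equation for half-maximal inhibition and maximal response, with data normalised to 50 uM chenodeoxycholic acid and DMSO control wells. Cells: FXR-UAS-bla HEK293T, dialyzed FBS.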

[8] = biological target: DNA dC->dU-editing enzyme APOBEC-3G (Homo sapiens) (UniProt Q9HC16); assay: qHTS for inhibitors of Vif-A3G interactions: Validation (AID 588379; active = well fitted inhibition curve with a large enough effect; note: 0% is about no effect); details: Vif-A3G protein interaction assay; series mostly up to 46.1 µM
Outline: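 HeLa cells stably expressing Vif and A3G-eYFP, 700 cells/well, incubated overnight at 37 deg C, then exposed to compound overnight at 37 deg C. Inhibition of Vif-mediated degradation read as increased yellow fluorescence (Ex 488/Em 500-530) by laser-scanning cytometry.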

[9] = biological target: Glucocorticoid receptor (Homo sapiens) (UniProt P04150); assay: qHTS assay for small molecule agonists of glucocorticoid receptor signaling (AID 588532; active = well fitted curve in the direction sought with a large enough effect in the signal ratio, with a control signal flat; the % refers to the signal ratio;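 note: 100% = dexamethasone at 0.1 µM and 0% = DMSO only wells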); details: HeLa MMTV-bla, beta-lactamase ratio, agonist, 18 h; stronger effect = higher value; percent of dexamethasone control, DMSO zero
Outline: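 Stimulation of a glucocorticoid response element-driven beta-lactamase gene was measured in HeLa cells. Responses were scaled between DMSO basal and 0.1 uM dexamethasone, then fitted for half-maximal stimulation.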

[10] = biological target: Glucocorticoid receptor (Homo sapiens) (UniProt P04150); assay: qHTS assay for small molecule antagonists of glucocorticoid receptor signaling (AID 588533; active = well fitted inhibition curve with a large enough effect in the signal ratio, with a control signal flat, not every such curve was filed as active; the % refers to the signal ratio); details: HeLa MMTV-bla, GRE beta-lactamase ratio, antagonist mode, 18 h; series mostly up to 76.8 µM
Outline: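 Antagonist-mode qHTS: compound titrations added to GRE-bla HeLa cells, then dexamethasone 2 nM final; 18 h, 37 C. CCF4 FRET fluorescence normalized to dexamethasone and DMSO; IC50 from Hill fit.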

Peroxisome proliferator-activated receptor delta (Homo sapiens), sequence (Q03181 whole entry, looked up): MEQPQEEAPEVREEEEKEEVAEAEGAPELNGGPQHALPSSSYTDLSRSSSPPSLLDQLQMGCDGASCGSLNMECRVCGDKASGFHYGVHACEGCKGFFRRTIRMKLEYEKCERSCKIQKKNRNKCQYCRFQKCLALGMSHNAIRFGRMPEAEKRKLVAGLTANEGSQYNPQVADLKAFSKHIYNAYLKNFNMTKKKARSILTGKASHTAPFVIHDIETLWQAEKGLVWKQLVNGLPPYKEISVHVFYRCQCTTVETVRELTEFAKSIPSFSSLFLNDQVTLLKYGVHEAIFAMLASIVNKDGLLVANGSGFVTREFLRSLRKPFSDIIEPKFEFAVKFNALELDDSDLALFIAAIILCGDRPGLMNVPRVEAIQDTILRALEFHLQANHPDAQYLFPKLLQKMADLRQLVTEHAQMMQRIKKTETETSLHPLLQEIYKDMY
DNA dC->dU-editing enzyme APOBEC-3G (Homo sapiens), sequence (Q9HC16 whole entry, looked up): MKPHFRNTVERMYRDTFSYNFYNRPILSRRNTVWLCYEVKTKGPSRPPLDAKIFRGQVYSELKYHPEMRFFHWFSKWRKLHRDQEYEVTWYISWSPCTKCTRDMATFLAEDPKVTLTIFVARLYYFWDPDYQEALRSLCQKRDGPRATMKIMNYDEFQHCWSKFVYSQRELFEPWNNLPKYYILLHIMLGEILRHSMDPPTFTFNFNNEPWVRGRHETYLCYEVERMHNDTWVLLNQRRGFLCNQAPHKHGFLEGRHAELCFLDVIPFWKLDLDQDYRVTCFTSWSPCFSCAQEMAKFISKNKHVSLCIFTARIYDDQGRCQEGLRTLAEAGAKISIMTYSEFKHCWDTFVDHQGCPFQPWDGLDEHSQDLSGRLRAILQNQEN
Estrogen receptor (Homo sapiens), sequence (P03372 whole entry, looked up): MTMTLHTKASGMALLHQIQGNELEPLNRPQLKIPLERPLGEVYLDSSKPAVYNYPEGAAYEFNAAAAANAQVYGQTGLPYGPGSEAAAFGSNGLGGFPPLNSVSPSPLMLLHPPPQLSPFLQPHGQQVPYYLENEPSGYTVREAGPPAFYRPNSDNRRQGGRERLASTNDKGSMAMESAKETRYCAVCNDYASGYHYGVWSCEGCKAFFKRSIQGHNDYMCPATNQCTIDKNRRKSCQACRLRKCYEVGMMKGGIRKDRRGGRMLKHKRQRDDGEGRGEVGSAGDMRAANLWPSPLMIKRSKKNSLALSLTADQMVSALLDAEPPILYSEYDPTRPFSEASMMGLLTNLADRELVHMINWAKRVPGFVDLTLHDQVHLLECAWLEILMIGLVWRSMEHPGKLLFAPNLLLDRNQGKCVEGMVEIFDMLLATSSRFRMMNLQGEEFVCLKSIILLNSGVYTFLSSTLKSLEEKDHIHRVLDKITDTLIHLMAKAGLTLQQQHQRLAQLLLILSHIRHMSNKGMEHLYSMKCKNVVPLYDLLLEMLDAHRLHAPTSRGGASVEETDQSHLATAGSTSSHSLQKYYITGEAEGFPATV
Androgen receptor (Homo sapiens), sequence (P10275 whole entry, looked up): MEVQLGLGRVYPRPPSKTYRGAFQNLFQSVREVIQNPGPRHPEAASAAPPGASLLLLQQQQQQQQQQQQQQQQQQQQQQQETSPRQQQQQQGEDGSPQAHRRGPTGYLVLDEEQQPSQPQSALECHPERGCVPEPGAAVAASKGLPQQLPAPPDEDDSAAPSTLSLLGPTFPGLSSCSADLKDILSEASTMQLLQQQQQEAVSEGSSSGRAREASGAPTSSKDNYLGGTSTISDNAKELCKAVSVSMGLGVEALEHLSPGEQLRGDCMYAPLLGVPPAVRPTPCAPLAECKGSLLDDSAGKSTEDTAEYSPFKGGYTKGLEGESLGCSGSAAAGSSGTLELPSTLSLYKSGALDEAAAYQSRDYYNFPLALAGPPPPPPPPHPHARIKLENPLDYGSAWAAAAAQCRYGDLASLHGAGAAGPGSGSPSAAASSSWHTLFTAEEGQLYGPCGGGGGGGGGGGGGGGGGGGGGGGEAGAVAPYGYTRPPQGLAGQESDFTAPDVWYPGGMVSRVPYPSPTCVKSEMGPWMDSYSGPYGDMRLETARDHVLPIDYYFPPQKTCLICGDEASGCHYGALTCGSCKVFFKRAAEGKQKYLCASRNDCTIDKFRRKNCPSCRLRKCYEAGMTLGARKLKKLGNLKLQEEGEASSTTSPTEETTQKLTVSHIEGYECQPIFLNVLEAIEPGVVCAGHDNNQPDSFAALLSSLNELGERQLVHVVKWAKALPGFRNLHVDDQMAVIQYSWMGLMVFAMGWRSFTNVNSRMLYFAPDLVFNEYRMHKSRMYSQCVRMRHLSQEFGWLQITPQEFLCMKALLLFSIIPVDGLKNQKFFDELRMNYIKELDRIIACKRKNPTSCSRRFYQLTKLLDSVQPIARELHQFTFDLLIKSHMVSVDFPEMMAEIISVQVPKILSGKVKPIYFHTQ
Glucocorticoid receptor (Homo sapiens), sequence (P04150 whole entry, looked up): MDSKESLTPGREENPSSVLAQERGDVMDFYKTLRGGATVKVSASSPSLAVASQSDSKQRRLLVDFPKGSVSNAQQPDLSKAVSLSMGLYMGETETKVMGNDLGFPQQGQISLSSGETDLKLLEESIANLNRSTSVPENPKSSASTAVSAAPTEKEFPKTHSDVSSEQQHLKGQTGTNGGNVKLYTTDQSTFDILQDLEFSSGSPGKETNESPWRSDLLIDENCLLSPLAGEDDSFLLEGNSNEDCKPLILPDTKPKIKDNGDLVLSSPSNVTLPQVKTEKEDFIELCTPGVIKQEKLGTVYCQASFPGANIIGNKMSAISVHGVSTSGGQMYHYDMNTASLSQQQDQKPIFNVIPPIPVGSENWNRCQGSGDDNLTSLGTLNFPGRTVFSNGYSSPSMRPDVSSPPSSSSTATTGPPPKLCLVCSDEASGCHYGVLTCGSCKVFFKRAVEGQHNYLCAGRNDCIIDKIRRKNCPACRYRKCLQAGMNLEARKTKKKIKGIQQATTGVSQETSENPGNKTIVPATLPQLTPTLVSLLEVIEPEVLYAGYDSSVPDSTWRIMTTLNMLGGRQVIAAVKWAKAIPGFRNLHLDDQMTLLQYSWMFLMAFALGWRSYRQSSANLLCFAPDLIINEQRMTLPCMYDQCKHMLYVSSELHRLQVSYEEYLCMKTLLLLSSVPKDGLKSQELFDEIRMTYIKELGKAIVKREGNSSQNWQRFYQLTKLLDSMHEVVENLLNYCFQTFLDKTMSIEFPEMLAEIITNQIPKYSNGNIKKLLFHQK
Bile acid receptor (Homo sapiens), sequence (Q96RI1 whole entry, looked up): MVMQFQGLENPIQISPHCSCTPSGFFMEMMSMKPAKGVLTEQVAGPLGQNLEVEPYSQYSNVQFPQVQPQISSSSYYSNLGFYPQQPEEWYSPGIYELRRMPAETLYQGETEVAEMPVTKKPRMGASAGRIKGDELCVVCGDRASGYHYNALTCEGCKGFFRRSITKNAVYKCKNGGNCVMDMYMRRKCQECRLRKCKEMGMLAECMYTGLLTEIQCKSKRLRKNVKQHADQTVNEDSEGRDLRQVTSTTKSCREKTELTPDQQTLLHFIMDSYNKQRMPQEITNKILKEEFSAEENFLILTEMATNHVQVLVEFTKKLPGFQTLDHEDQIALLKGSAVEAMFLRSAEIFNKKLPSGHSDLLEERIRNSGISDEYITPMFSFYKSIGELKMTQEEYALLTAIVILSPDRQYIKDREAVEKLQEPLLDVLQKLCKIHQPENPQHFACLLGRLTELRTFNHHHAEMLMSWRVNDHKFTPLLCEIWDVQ

Which results are given for `CC(C)C(C)(C)C(C)(C)C(C)(C)S`?
outcome [1]: inactive; outcome [2]: inactive; activation [3]: -7.25% (inactive) and 10.8% (inactive); outcome [4]: inactive; max response [5]: 5.05% and 21.4%; outcome [6]: inactive

Which results are given for `Nc1cccc2c(N)cccc12`?
outcome [2]: inactive; activation [3]: -5.98% (inactive) and -0.762% (inactive); outcome [7]: inactive

With `CC(C)N(CCC(=O)c1ccc2ccccc2c1)Cc1ccccc1` as the compound, how does the outcome [8] read?
Its outcome is “inactive”.

What does the source list for `COC(=O)c1c(Cl)c(Cl)c(C(=O)OC)c(Cl)c1Cl`?
outcome [2]: inactive; outcome [7]: inactive; activation [9]: -1.01% (inactive); outcome [10]: inactive; max response [5]: -8.5%; outcome [6]: inactive

With `CC(=O)OC/C=C(C)/C=C/C=C(C)/C=C/C1=C(C)CCCC1(C)C` as the compound, how does the outcome [1] read?
The outcome was “inactive”.

And the outcome [2]?
The outcome was “inactive”.

What about the max response [5] of the same compound?
Its max response is 34.7%.

What about the outcome [6] of the same compound?
The outcome was “inactive”.

With `CC(C)(c1ccc(O)cc1)c1ccc(O)cc1` as the compound, how does the max response [5] read?
The max response was -24.6%.

And the outcome [6]?
The outcome was “inactive”.

Which outcome [7] does the source give for `O=C(Oc1ccccc1)c1cccc(C(=O)Oc2ccccc2)c1` here?
Its outcome is “inactive”.

And the activation [9]?
Its activation is -8.17% (inactive).

And the outcome [10]?
Its outcome is “inactive”.

And the max response [5]?
The max response was 22.4%.

What about the outcome [6] of the same compound?
The outcome was “inactive”.

For `NCC(=O)O`, which outcome [8] is on record?
Its outcome is “inactive”.

What does the source list for `CCCCCCCCCCCCCCCC[n+]1ccccc1`?
activation [9]: 4.95% (inactive); max response [5]: 21.5%; outcome [6]: inactive

With `Oc1ccccc1` as the compound, how does the outcome [7] read?
The outcome was “inactive”.

And the max response [5]?
The max response was -6.84% and 11%.

And the outcome [6]?
Its outcome is “inactive”.

Which outcome [8] does the source give for `NC(N)=NCCCCN=C(N)N` here?
Its outcome is “inactive”.

For `O=C(Oc1ccccc1)c1ccccc1O`, which outcome [2] is on record?
The outcome was “inactive”.

And the outcome [10]?
Its outcome is “inactive”.

Which activation [9] does the source give for `C1=CC2C3C=CC(C3)C2C1` (stereo not drawn) here?
The activation was -4.75% (inactive).

With `C[C@@H](C1=C(CCN(C)C)Cc2ccccc21)c1ccccn1` as the compound, how does the outcome [8] read?
Its outcome is “inactive”.

For `c1ccc2occc2c1`, which outcome [7] is on record?
Its outcome is “inactive”.

Which outcome [8] does the source give for `Clc1ccc2c(c1)N=C(N1CCNCC1)c1ccccc1N2` here?
Its outcome is “inactive”.

Which results are given for `COc1cc(C=O)ccc1O`?
outcome [8]: inactive; outcome [1]: inactive; outcome [2]: inactive; outcome [4]: inactive; outcome [7]: inactive; max response [5]: -8.31% and -9.26%; outcome [6]: inactive
